Measurements published in the supplement of paper PMC6555819.

Experiments:
Test in all cases: PBM binding z-score (relative to random genomic background probes); higher = stronger binding; sequences stand for … in GC…GCGATTGACAGCGTAGAATGAAGG
[1] = tested on: FXR:RXRa (NR concentration 270 nM, RXRa partner concentration 90 nM)
Summary of the method: (§1)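 Custom Agilent 4×180K protein-binding microarrays carried double-stranded probes, each with a 34-nt variable region. These regions held direct-repeat seeds, single-nucleotide variants, half-site ablations and random human genomic background sequences. Ligand-free nuclear receptor dimers were incubated on the arrays for 1 h, antibodies against each partner (one per run) detected binding, and scanned fluorescence was regression-normalized. Binding z-scores take the random background probes as reference.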

[2] = tested on: LXRa:RXRa (NR concentration 270 nM, RXRa partner concentration 90 nM)
Summary of the method: as §1

[3] = tested on: LXRa homodimer (NR concentration 270 nM)
Summary of the method: as §1

[4] = tested on: LXRb:RXRa (NR concentration 270 nM, RXRa partner concentration 90 nM)
Summary of the method: as §1

[5] = tested on: LXRb homodimer (NR concentration 270 nM)
Summary of the method: as §1

[6] = tested on: PPARa:RXRa (NR concentration 270 nM, RXRa partner concentration 90 nM)
Summary of the method: as §1

[7] = tested on: PPARg:RXRa (NR concentration 180 nM, RXRa partner concentration 90 nM)
Summary of the method: as §1

[8] = tested on: PPARg:RXRa 270nM:90nM, anti-RXR (NR concentration 270 nM, RXRa partner concentration 90 nM)
Summary of the method: as §1

[9] = tested on: PPARg:RXRa 30nM:10nM, anti-RXR (NR concentration 30 nM, RXRa partner concentration 10 nM)
Summary of the method: as §1

[10] = tested on: PPARg:RXRa 90nM:30nM, anti-RXR (NR concentration 90 nM, RXRa partner concentration 30 nM)
Summary of the method: as §1

[11] = tested on: PPARg:RXRa DBDmut IVT, anti-RXR (DBD mutation: RXRa K156A/R161A, NR concentration 270 nM, RXRa partner concentration 90 nM)
Summary of the method: as §1

[12] = tested on: PPARg:RXRa IVT, anti-PPARg (NR concentration 270 nM, RXRa partner concentration 90 nM)
Summary of the method: as §1

[13] = tested on: PPARg DBDmut:RXRa IVT, anti-PPARg (DBD mutation: PPARg1 K132A/R137A, NR concentration 270 nM, RXRa partner concentration 90 nM)
Summary of the method: as §1

[14] = tested on: PPARg DBDmut IVT, anti-PPARg (DBD mutation: PPARg1 K132A/R137A, NR concentration 270 nM)
Summary of the method: as §1

[15] = tested on: PPARg homodimer (NR concentration 180 nM)
Summary of the method: as §1

[16] = tested on: PXR:RXRa (NR concentration 270 nM, RXRa partner concentration 90 nM)
Summary of the method: as §1

[17] = tested on: PXR homodimer (NR concentration 270 nM)
Summary of the method: as §1

[18] = tested on: RARa:RXR (NR concentration 270 nM, RXRa partner concentration 90 nM)
Summary of the method: as §1

[19] = tested on: RARa homodimer (NR concentration 270 nM)
Summary of the method: as §1

[20] = tested on: RARb:RXRa (NR concentration 270 nM, RXRa partner concentration 90 nM)
Summary of the method: as §1

Row | Sequence | PBM binding z-score [1] | PBM binding z-score [2] | PBM binding z-score [3] | PBM binding z-score [4] | PBM binding z-score [5] | PBM binding z-score [6] | PBM binding z-score [7] | PBM binding z-score [8] | PBM binding z-score [9] | PBM binding z-score [10] | PBM binding z-score [11] | PBM binding z-score [12] | PBM binding z-score [13] | PBM binding z-score [14] | PBM binding z-score [15] | PBM binding z-score [16] | PBM binding z-score [17] | PBM binding z-score [18] | PBM binding z-score [19] | PBM binding z-score [20]
1 | GCTAGCAGGCCATTTGGGTCACGCAATGACGGGC | 0.679 | 0.476 | -0.416 | 0.378 | -0.491 | 2.23 | 1.32 | 1.45 | 0.36 | 0.648 | 2.42 | 3.05 | -0.368 | -0.646 | 0.0821 | 1.13 | -0.117 | 1.88 | -0.356 | 1.91
2 | CCTAGTTGGTCAAGGTCACACAGGCTATAGGTAC | 4.41 | 4.07 | 1.88 | 3.56 | 0.583 | 4.31 | 3.32 | 3.88 | 1.62 | 2.62 | 2.08 | 3.64 | 0.89 | 0.538 | 3.81 | 4.67 | 3.92 | 4.96 | 2.03 | 4.34
3 | CCAGACAGGTGAAAGGTAACTTAGTCTGGTACGC | 0.545 | 0.539 | -0.368 | 0.935 | -0.486 | 3.31 | 5.21 | 5.6 | 3.58 | 5.77 | 2.21 | 2.75 | 0.0771 | -0.396 | 0.712 | 0.936 | -0.035 | 1.59 | 0.346 | 1.15
4 | TCGAGTAGGTCACCAATGGGGCATTCAGCTTTCT | 3.29 | 3.16 | -0.128 | 2.79 | -0.57 | 4.45 | 5.85 | 5.14 | 2.8 | 4.74 | 5.54 | 6.57 | 0.462 | 0.45 | 1.71 | 2.42 | -0.543 | 3.13 | -0.919 | 3.84
5 | CGTCCAAGCTCAATGCTAGGTCAGTGAAAGCATT | -0.232 | -0.0286 | 0.428 | -0.0522 | -0.887 | 0.167 | -0.576 | -0.605 | -0.752 | -0.627 | 0.189 | 0.0626 | -1.2 | -1.34 | -0.137 | 0.0332 | -0.275 | 0.319 | -0.477 | 0.961
6 | GAAACGAGGGCAAAGTTGATAGCATCTGTCGACG | 1.38 | 1.27 | -0.429 | 1.02 | -0.45 | 4.4 | 7.78 | 7.51 | 7.45 | 8.19 | 5.26 | 5.32 | 0.311 | 0.0519 | 0.722 | 1.32 | 0.236 | 1.98 | 0.209 | 2.38
7 | CCTACTGGGCCACGAAAGGTCATTGACTCAGTGA | 4.14 | 5.29 | 4.5 | 4.65 | 0.406 | 5 | 4.93 | 4.87 | 2.71 | 4.15 | 5.69 | 5.8 | 0.0683 | -0.677 | 2.13 | 5.15 | 1.92 | 5.49 | 0.622 | 4.03
8 | GCTTACGGGTCAAAGGTTATAGCATGAATAGAAT | 7.45 | 5.9 | 0.64 | 6.1 | 0.563 | 6.96 | 11.1 | 9.42 | 9.01 | 9.91 | 4.91 | 5.87 | 1.16 | 0.991 | 2.12 | 6.26 | 0.29 | 8.55 | 0.989 | 4.79
